Screening data deposited in PubChem BioAssay by several laboratories.
The list is not random: actives were taken first. Their share in the collection is about 5.4%.
HSF1 inh = HSF1 inhibition; NIH3T3-HGL HSE-luciferase, MG132-induced, luminescence 8 h; stronger effect = lower value; activity change, negative = inhibition, % at 7.5 µM (by protocol); hit rate 0.77% among 300,000;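 active = more than half of replicate wells show activity change below -50%, luminescence cut by over half; inconclusive = some wells, but at most half, below -50%; inactive = no replicate well below -50%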;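 also: luciferase reports HSF-1 transcriptional activity via heat shock element; 0% = median of DMSO wells and -100% = zero luminescence signal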
HSF1 activator = increases HSF-1 driven luciferase reporter signal | NIH3T3-HGL HSF-1 luciferase reporter, MG132, 8 h; 100% = twice DMSO control signal | activation, % at 9 µM | hit rate 1.7% among 300,000 | AID 504408;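 active = mean replicate activation of at least 50% with a set share of replicates each reaching 50%; inconclusive = only one of those two conditions met; inactive = mean below 50% and too few replicates reaching it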;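 also: 0% = median of the neutral control wells and 100% = twice that signal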
DAX1 inh = NR0B1 (DAX1) inhibition; HEK293 Gal4-DAX1 luciferase reporter, luminescence; inhibition, % at 6.75 µM; hit rate 0.99% among 340,000;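 active = inhibition above the mean over all tested compounds plus 3 SD, cut at about 4.2% in these data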;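 also: 0% = DAX1-transfected cells with DMSO and 100% = empty-vector control cells with DMSO; inhibition shows as a rise in luminescence from relieved DAX1 repression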
Target sequence (P51843 207-470 limits assumed): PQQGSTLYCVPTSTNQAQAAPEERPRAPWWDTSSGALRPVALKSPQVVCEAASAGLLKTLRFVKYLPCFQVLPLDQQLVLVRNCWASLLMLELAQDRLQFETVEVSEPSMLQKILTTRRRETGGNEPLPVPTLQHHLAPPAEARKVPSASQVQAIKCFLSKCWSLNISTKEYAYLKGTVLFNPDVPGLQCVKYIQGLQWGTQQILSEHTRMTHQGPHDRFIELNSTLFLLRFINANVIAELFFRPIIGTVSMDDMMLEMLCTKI
GAA850 FXN act = increases GAA850 frataxin promoter reporter activity; HEK293 lucGAA850 FXN promoter luciferase reporter, 24 h; percent of 10 µM SAHA response; activation, % at 6 µM; hit rate 0.56% among 360,000; AID 540364;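 active = activation above the average of all compounds screened plus 3 SD, cutoff fixed separately per campaign, cut at about 7.5% in these data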;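 also: 0% = DMSO wells and 100% = 10 µM SAHA wells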
AHR act = activators of human aryl hydrocarbon receptor | AHR-responsive luciferase reporter cells, luminescence | activation, % at 5 µM | hit rate 2.5% among 320,000 | AID 2796; in the data active = activation above about 47%;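 also: 0% = vehicle wells and 100% = reference agonist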
AHR act cf = human AHR activation, confirmation | shares compounds with AHR act | human cells, AHR-responsive luciferase reporter, luminescence | activation, % at 9 µM | hit rate 87% among 2,300; in the data active = activation above about 49%;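 also: HepG2 hepatoma cells carrying a DRE-driven firefly luciferase reporter; 0% = vehicle wells and 100% = reference agonist wells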
PXR counter = activates human PXR in AHR activator counter-screen. shares compounds with AHR act. cell-based PXR reporter, luciferase luminescence. activation, % at 11.6 µM. hit rate 88% among 2,300. AID 434939; in the data active = activation above about 11%;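 also: human hepatoma DPX-2 cells expressing full-length human PXR; 0% = DMSO and 100% = reference agonist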
Target sequence (O75469 whole entry, looked up): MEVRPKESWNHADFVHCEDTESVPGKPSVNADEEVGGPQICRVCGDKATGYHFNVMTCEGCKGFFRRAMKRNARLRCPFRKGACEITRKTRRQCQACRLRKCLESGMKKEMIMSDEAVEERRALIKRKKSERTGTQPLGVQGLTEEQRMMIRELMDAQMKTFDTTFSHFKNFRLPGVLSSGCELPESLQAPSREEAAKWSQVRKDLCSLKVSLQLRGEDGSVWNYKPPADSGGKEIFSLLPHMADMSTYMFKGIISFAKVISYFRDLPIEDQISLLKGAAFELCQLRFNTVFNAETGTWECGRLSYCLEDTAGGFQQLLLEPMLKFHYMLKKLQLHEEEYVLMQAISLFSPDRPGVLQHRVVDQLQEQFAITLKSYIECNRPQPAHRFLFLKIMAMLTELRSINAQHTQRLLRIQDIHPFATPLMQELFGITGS
* hit, by the source's call; ? = inconclusive; / = no result given.

SMILES	HSF1 inh	HSF1 activator	DAX1 inh	GAA850 FXN act	AHR act	AHR act cf	PXR counter
CCN(C(=O)Cn1nnc(-c2ccccc2)n1)C1CCS(=O)(=O)C1 (stereo unspecified)	-4.5	-13.7	0.9	1.6	-0.7	/	/
Oc1oc(-c2ccccc2)nc1/C=N/c1nccs1	10.4	11.7	1.9	1.8	100.4*	77.8*	/
COc1ccc(-c2[nH]c(-c3ccc(F)cc3)nc2SCC(=O)NCc2ccco2)cc1OC	6.8	-1.5	-0.5	-0.7	80.4*	63.1*	57.2*
COc1ccc2nc(NNC(=O)C3COc4ccccc4O3)sc2c1 (stereo unspecified)	-9.5	-12.4	0.1	-0.1	117.5*	75.8*	29.6*
CN1C(=O)/C(=C\c2ccccc2OCc2ccccc2)SC1=S	-4.7	-0.6	0.4	1.9	80.6*	87.1*	19.1*
COc1cc(NC(=O)c2cc(CC(C)C)on2)c(OC)cc1Cl	-4.1	-26.0	0.0	0.9	91.0*	85.5*	14.9*
CCC(C)(C)NC(=O)CN(C(=O)C(=O)Nc1ccc2c(c1)OCCO2)C1CC1	-4.5	-0.2	-0.7	2.5	1.0	/	/
CC(C)(C)S(=O)N1Cc2cc(CO)cc(CCO)c2[C@H]1CCO (stereo partly specified)	/	/	0.0	0.5	/	/	/
COc1ccccc1NC(=O)c1ccc(-n2ccnc2)c([N+](=O)[O-])c1	3.8	6.4	0.2	-1.3	94.9*	104.0*	20.4*
CC(C)CNC(=O)NC1(C(F)(F)F)Oc2ccccc2O1	-5.5	-1.7	0.8	2.6	1.0	/	/
COc1ccccc1NC(=O)c1ccc2c(c1)OCO2	19.5	28.2	0.5	2.3	129.1*	104.6*	28.0*
CN(C(=O)CO/N=C/c1ccc(OC(F)F)cc1)C1CCS(=O)(=O)C1 (stereo unspecified)	6.2	1.8	-0.5	1.0	-0.5	/	/
CCS(=O)(=O)Nc1cccc(C2=NN(S(=O)(=O)c3ccc(C)cc3)C(c3ccco3)C2)c1 (stereo unspecified)	5.2	24.3	-0.8	3.7	2.4	/	/
Cc1cc(C)n(CC(=O)c2ccccc2)c(=O)c1C#N	-1.4	-0.2	-0.1	0.9	99.8*	104.6*	21.6*
COc1ccc(Br)cc1C(=O)Nc1ccc(N2CCCC2)cc1	-15.1	-27.2	2.7	2.8	104.6*	148.1*	17.7*
O=[N+]([O-])c1ccc(N/N=C/c2cccc(O)c2)cc1	4.8	31.0	1.0	-0.9	-0.5	/	/
COc1ccc(O)c(-c2cc(-c3cccs3)[nH]n2)c1	1.8	24.7	1.8	5.0	86.5*	138.5*	26.3*
CC(=O)n1cc([C@H]2C=C(C(=O)O)O[C@@H](OCCCCO)C2)c2ccccc21	-14.5	-34.6	-0.9	-1.4	3.6	/	/
COc1ccc(O)c(-c2cc(-c3ccccc3Cl)[nH]n2)c1	-6.2	-8.9	2.5	4.1	124.0*	272.6*	21.9*
O=C(Nc1cccc(F)c1)c1c(F)c(F)c(F)c(F)c1F	-10.5	15.3	0.3	-1.1	95.0*	71.6*	30.5*
Cc1sc(NC(=O)c2cc(-c3ccc(Cl)cc3)nc3ccccc23)c(C(N)=O)c1C	-2.1	6.0	-0.5	1.9	23.3	/	/
COc1ccc(/C=C/C(=O)c2cc3c(cc2N)OCO3)cc1	10.9	17.5	0.0	5.5	95.9*	127.8*	26.3*
N/C(=N\OC(=O)c1ccc(Cl)cc1[N+](=O)[O-])c1cccnc1	19.2	44.6	1.5	4.7	90.3*	91.1*	15.3*
COc1cc2c(cc1NC(=O)C(C)NCc1ccccc1)oc1ccccc12 (stereo unspecified)	-1.0	29.6	0.5	5.2	117.2*	132.8*	89.7*
COc1cc(/C=N/NC(=O)Cn2nc([N+](=O)[O-])cc2C)cc(Br)c1OCc1ccccc1	7.7	39.5	0.6	-0.4	7.2	/	/
SMILES	HSF1 inh	HSF1 activator	DAX1 inh	GAA850 FXN act	AHR act	AHR act cf	PXR counter
O=C(Nc1ccccc1C(=O)N/N=C/c1ccco1)c1ccccc1	5.0	1.4	-1.1	-1.5	126.7*	151.4*	17.7*
CC1=C(C(=O)Nc2cccc(C(=O)NC3CCCCC3C)c2)SCCO1 (stereo unspecified)	6.2	-5.7	-0.9	-1.0	1.2	/	/
CCc1nc2ccc(C(=O)NC3CCN(Cc4ccccc4)CC3)cn2c1N(CC)Cc1cccc(Br)c1	/	/	/	-4.6	/	/	/
COc1ccc(-c2noc(N3CCC(C(=O)NCCCN4CCCCC4)CC3)n2)cc1	-9.2	-17.5	0.2	0.4	0.3	/	/
C(=C\c1ccccn1)/c1ccccn1	9.5	5.6	0.9	4.5	4.3	/	/
Cn1cccc1/C=N/n1c(-c2ccc(C(C)(C)C)cc2)n[nH]c1=S	10.9	41.8	-0.3	2.2	125.7*	103.7*	260.8*
Cc1ccccc1C(=O)Nc1ccccc1C(=O)N/N=C\c1ccco1	0.2	2.6	1.9	-1.1	7.0	/	/
Cc1ccc2nc(-c3cccnc3)oc2c1	20.2	34.7	1.8	5.5	88.6*	105.9*	30.7*
COc1cccc(NC(=O)CCS(=O)(=O)c2ccc(Br)cc2)c1	-18.7	-3.7	0.5	3.1	0.5	/	/
Cc1ccc(NC(=O)Nc2cnc3ccccc3c2)cc1	6.5	9.7	3.4	3.6	93.2*	103.5*	22.3*
CCN(CC)CCN1CCN(c2cnc(C)cn2)CC1	/	/	/	-0.4	/	/	/
Cn1c(C(=O)N2CCC(C(N)=O)CC2)cc2cc(Cl)ccc21	-8.2	-2.8	0.0	2.7	100.9*	115.6*	/
N/C(=N\OC(=O)c1cc(Br)ccc1Cl)c1ccccn1	19.0	38.9	2.5	1.9	108.3*	61.3*	12.3*
C=CCOC(=O)C1=C[C@H](c2csc3ccccc23)C[C@H](OCc2ccc(CO)cc2)O1	10.9	18.6	1.7	0.4	3.4	/	/
O=C(NCCc1c[nH]c2ccccc12)/C(=C\c1cccnc1)NC(=O)c1ccco1	-10.5	1.5	-0.3	1.9	7.3	/	/
COc1cc(NC(=O)c2noc(C)c2[N+](=O)[O-])c(OC)cc1Cl	6.6	1.7	0.3	-2.5	79.7*	102.1*	30.2*
C/C(=N/NC(=O)Nc1ccccc1)c1ccc(C)cc1	3.5	-1.6	2.2	0.8	104.9*	75.5*	19.5*
CCCc1nnc(SCC(=O)N2CCCCC2C)n1CCOC (stereo unspecified)	-3.3	-10.7	-1.8	0.0	-1.3	/	/
COC(=O)c1cc(NC(=O)COC(=O)CN2C(=O)C3CC=CCC3C2=O)cc(C(=O)OC)c1 (stereo unspecified)	/	/	-0.4	1.4	/	/	/
Cc1cc(C)nc(/N=C(\N)Nc2ccc(C)c([N+](=O)[O-])c2)n1	8.5	13.2	-1.0	-0.3	122.1*	83.9*	67.7*
CCOC(=O)c1c(-c2ccc(C)cc2)csc1NC(=O)CCN1CCOCC1	-7.4	3.6	-1.8	3.2	1.7	/	/
O=C(NCc1ccncc1)c1ccc(S(=O)(=O)Nc2ccccc2)cc1	-4.9	-14.3	-0.6	-1.3	0.3	/	/
Cc1ccc(NC(=O)Cc2c(C(=O)O)n(C)c3ccccc23)cc1F	-5.3	-6.5	/	1.0	9.6	/	/
CNc1ccccc1-c1nc2ccccc2n(C)c1=O	/	/	0.1	0.2	112.6*	107.5*	41.4*
